From PubChem
Sampled rows, rich in hits. Any-hit rate of the full collection: about 2%.
TDP-43 yeast inh – inhibitors of TDP-43 toxicity in yeast. AID 652104. Potency, µM (doses to about 46.1 µM), actives largely listed as activators. TDP-43 expressing yeast growth rescue, BacTiter-Glo, 24 h. actives 1.8% (n = 410,000); further: nearly all actives have a fitted effect of over 50% in size
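Readout is BacTiter-Glo luminescence of cell growth, so inhibitors register as activators. TDP-43-expressing yeast at OD600=0.02 in galactose medium, after raffinose pregrowth to mid-log, were incubated with compound for 24 hr at 30 deg C.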
aSyn yeast inh – alpha-synuclein toxicity inhibition in yeast; Yeast expressing alpha-synuclein, growth rescue, BacTiter-Glo, 24 h; Potency, µM (highest dose often 46.1 µM), most hits filed as activators; actives 0.14% (n = 370,000); further: nearly all actives have a fitted effect of over 65% in size
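Screening used galactose-induced yeast with toxic alpha-synuclein levels, exposed to compound for 24 hr at 30 deg C. Cell growth, read with BacTiter-Glo luminescence, gave the measured signal.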
Abeta rescue – compounds reversing amyloid beta toxicity in yeast. actives 0.063% (n = 410,000). yeast expressing A-beta42, growth rescue, OD600, 48 h; response scale: 0% DMSO, 100% iron-clioquinol control. Potency, µM (doses to about 46.1 µM), most hits filed as activators; further: nearly all actives have a fitted effect of over 55% in size
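Growth rescue measured by 600 nm absorbance after 48 h yeast culture at 30 C with compound. Values normalized between DMSO and an equimolar ferric chloride plus clioquinol control.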
Rango dissoc inh – prevents RanGTP from dissociating the Rango-importin beta complex. Biochemical FRET Rango-importin beta, RanGTP-induced dissociation. Potency, µM (series often up to 46.1 µM). actives 0.071% (n = 340,000); calls by dose curve; further: nearly all actives have a fitted effect of over 45% in size
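Rango FRET biosensor (snurportin-1 IBB flanked by N-terminal EYFP and C-terminal CFP10) at 0.1 uM, with 0.25 uM importin beta in PBS, 1mM DTT, 0.02% Tween-20, 0.1% BSA. 0.6 uM Ran, 2mM GTP and 0.2 uM RCC1 were then added for 45 min at room temperature. Inhibition read as loss of FRET rise.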
ASM inhibitor – inhibitors of human secretory acid sphingomyelinase. P17405. placental ASM, HMU-PC fluorogenic substrate, 60 min. Potency, µM (top dose mostly 57.5 µM), hits mostly inhibitors. actives 0.006% (n = 340,000). AID 504937
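Steps: dispense placental human ASM, pin compound, wait 10 min at room temperature, add HMU-PC0 substrate at 9 uM final, incubate 60 min at 37 °C, add stop solution raising pH to 10, read fluorescence.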
Rango complex inh – Rango-importin beta binding inhibition. AID 540263. actives 0.031% (n = 340,000). Q14974. Potency, µM (series often up to 92.2 µM). Rango CFP/YFP FRET sensor + importin beta, 45 min; calls by dose curve; further: nearly all actives have a fitted effect of over 15% in size
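FRET biosensor (snurportin 1 IBB flanked by EYFP and cerulean), 50 nM, with compound 5 min, then 0.125 microM importin beta in PBS, 1 mM DTT, 0.02% Tween-20, 0.1% BSA. CFP/YFP ratio read after 45 min at room temperature; pre-read flags interference.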
Numbers stand for hits; n = inactive; u = inconclusive; x = no result given. Unless noted, the call rests on the fitted dose curve; in most records, active means well fitted curve in the direction sought with a large enough effect; inconclusive means small, poorly fitted or top-dose-only effect, or another doubt; inactive means no such curve, though single readings can be large; an effect the other way counts as inactive or inconclusive.

SMILES | TDP-43 yeast inh | aSyn yeast inh | Abeta rescue | Rango dissoc inh | ASM inhibitor | Rango complex inh
Cc1cccc(C(=O)Nc2sc3c(c2C(=O)O)CCC3)c1 | n | n | n | n | n | n
CN(Cc1ccccc1)c1ccc(/C=C/c2sc3ccccc3[n+]2C)cc1 | x | n | x | x | x | x
CCOCc1cc(CN2CCN(c3cccc(C(F)(F)F)c3)CC2)c(O)c2ncccc12 | 25µM | x | n | x | x | x
COc1ccc(Cc2c(-c3ccccc3)nc3c4ccccc4ccn23)c(C)c1 | 11µM | n | n | x | x | x
CCOc1cccc(C(=O)NC(=S)Nc2cccc(C)c2)c1 | 35µM | n | u | n | n | n
CCn1cc(C(=O)NC(=S)Nc2ccccc2Br)cn1 | 14µM | n | n | n | n | n
COc1ccc(N2CCC(CNC(=S)Nc3c(C)cc(C)cc3C)C2)cc1 (stereo not given) | u | n | u | n | n | n
CC(C)C(=O)N1CCC1(C)C(=O)Nc1ccccc1OC(F)F (stereo not given) | n | n | n | x | x | x
O=C(Nc1ccc(F)cc1)c1ccc(CSc2ccccc2)o1 | 15.8µM | n | n | n | n | n
CCOc1ccc(C(=O)OCc2cc(=O)n3nc(C(C)C)sc3n2)cc1 | n | x | n | x | x | x
O=C(CSc1ccc(-c2ccccn2)nn1)Nc1ccc(F)c(F)c1 | 13µM | n | n | n | n | n
NNc1ncnc2scc(-c3ccc(Cl)cc3)c12 | 16µM | n | n | n | x | n
COc1ccccc1C(=O)c1cn(CC(=O)Nc2ccccc2F)c2nc(C)ccc2c1=O | n | x | n | x | x | x
Cc1nnc(SCc2nnc(-c3cccs3)o2)n1Cc1ccccc1 | n | n | n | n | n | n
Cc1cccc(C)c1NS(=O)(=O)c1ccc(-c2cnc(C3CC3)o2)cc1 | 25µM | u | n | n | n | n
S=Cc1ccc(/C=C/c2ccnc3ccccc23)cc1 | x | n | x | x | x | x
FC(F)(F)c1cc(-c2ccco2)nc(NCc2ccco2)n1 | u | n | n | u | n | n
Cc1cccc(NC(=O)C(=O)NCC(c2ccc3c(c2)OCO3)N2CCOCC2)c1C (stereo not given) | n | x | n | x | x | x
CN(C)/[N+]([O-])=N/Oc1ccc([N+](=O)[O-])cn1 | x | n | x | x | x | x
c1ccc(-c2nc(NC3CC3)nc(-n3ccnc3)n2)cc1 | 5.01µM | n | n | n | n | n
O=C(COc1ccc(C(=O)c2ccc(F)cc2)cc1)NCc1ccc(F)cc1 | 20µM | n | n | n | n | n
Cn1c(/C=C/c2ccccc2)nc2ccccc2c1=O | u | n | n | n | n | u
CCOc1ccc(OCCC(=O)OCC(=O)N2CCN(S(=O)(=O)c3ccc(Cl)cc3)CC2)cc1 | 13µM | n | n | n | n | n
CN(C)c1ccc(/C=C2\C=Cc3ccccc32)cc1[N+](=O)[O-] | x | n | x | x | x | x
COc1cccc(NC(=O)c2csc3c2CCCCC3)c1 | 13µM | x | n | x | x | x
SMILES | TDP-43 yeast inh | aSyn yeast inh | Abeta rescue | Rango dissoc inh | ASM inhibitor | Rango complex inh
Cc1c(C(=O)OCC(=O)N(C)Cc2ccc(Cl)cc2)oc2ccccc12 | u | n | n | n | n | n
O=C(Nc1ccc(Br)cc1)c1ccc(F)c(S(=O)(=O)N2CCc3ccccc32)c1 | n | x | n | x | x | x
COc1cccc(CNCc2cccn2-c2nnc(N3CCN(c4ccccc4)CC3)s2)c1 | n | n | n | x | x | x
CN(C)c1nc(Cl)nc(N(C#N)CCOc2ccccc2)n1 | 11µM | n | n | n | n | n
Clc1ccc(-c2csc3ncnc(Cl)c23)cc1 | n | n | n | n | n | n
COc1ccc(C)cc1NC(=O)CSc1ccc(-c2ccco2)nn1 | 18µM | n | n | n | n | n
CSc1ccccc1NC(=O)c1cc(C)on1 | n | n | n | n | n | n
COc1ccc(-c2noc(CSc3nc4ccccc4[nH]3)n2)cc1 | 11µM | x | n | x | x | x
